Holding throughout (assay): HT-SELEX; high values mean tight binding
Conditions in all cases: protein: recombinant; vector His6-GST; dsDNA, one strand shown

One experiment deals with T1, SALL4 ZFC4 WT (HT-SELEX) (Mus musculus, UniProt Q8BX22 870-940).
T1 sequence: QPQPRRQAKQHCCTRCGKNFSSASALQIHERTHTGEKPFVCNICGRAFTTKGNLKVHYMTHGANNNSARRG
Put shortly: (§1)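 Purified recombinant mouse SALL4 zinc finger cluster 4 (residues 870–940, 1 µg) was incubated with library DNA (1.5 µg first cycle, 200 ng later) in 100 µl of 10 mM Tris–HCl pH 7.5, 50 mM NaCl, poly(dI-dC) and DTT for 10 min at room temperature, with Ni2+ bead capture and reselection for up to 6 cycles in triplicate. MiSeq reads were scanned for 6-mers. Binding signal is each canonical k-mer's read fraction as fold change relative to the initial random library.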

In experiment [1] the target is T2, SALL4 ZFC4 R900W (HT-SELEX) (Mus musculus, UniProt Q8BX22 870-940, R900W).
T2 sequence: T1 sequence with R31W
In short, it runs like this:
as §1

In experiment [2] the target is T3, SALL4 ZFC4 G921D (HT-SELEX) (Mus musculus, UniProt Q8BX22 870-940, G921D).
T3 sequence: T1 sequence with G52D
Put shortly: as §1

42 sequences from PMC9838217, “Structure of SALL4 zinc finger domain reveals link between AT-rich DNA binding and Okihiro syndrome” can be followed below.

Where a chain is given by its changes, count along the chain named.

Take ACCCGA: the binding signal in the experiment with SALL4 ZFC4 WT (HT-SELEX) is 0.382 ± 0.00644 fold-change vs cycle 0; in experiment [1] it was 0.46 ± 0.0102 fold-change vs cycle 0; in experiment [2], 0.576 ± 0.0588 fold-change vs cycle 0.

Consider GAGTAA, for which the binding signal with SALL4 ZFC4 WT (HT-SELEX) amounted to 1.45 ± 0.0607 fold-change vs cycle 0; in experiment [1], 1.57 ± 0.0835 fold-change vs cycle 0; in experiment [2], 1.43 ± 0.106 fold-change vs cycle 0.

In the case of CCTTCG, the binding signal with SALL4 ZFC4 WT (HT-SELEX) is 0.394 ± 0.0327 fold-change vs cycle 0; in experiment [1], 0.487 ± 0.0246 fold-change vs cycle 0; in experiment [2] it was 0.582 ± 0.0265 fold-change vs cycle 0.

As to CGTTCC, the binding signal with SALL4 ZFC4 WT (HT-SELEX) was determined as 0.389 ± 0.0208 fold-change vs cycle 0; in experiment [1] it was 0.468 ± 0.0134 fold-change vs cycle 0; in experiment [2], 0.546 ± 0.0299 fold-change vs cycle 0.

In the case of CACTAA, the binding signal in the experiment with SALL4 ZFC4 WT (HT-SELEX) was 1.22 ± 0.0467 fold-change vs cycle 0; in experiment [1] it was 1.38 ± 0.0225 fold-change vs cycle 0; in experiment [2] it was 1.29 ± 0.0518 fold-change vs cycle 0.

CTTCAC: the results for the binding signal (with SALL4 ZFC4 WT (HT-SELEX); in experiment [1]; in experiment [2]) were 0.856 ± 0.0564 fold-change vs cycle 0, 1.04 ± 0.0731 fold-change vs cycle 0 and 1.03 ± 0.0678 fold-change vs cycle 0, respectively.

As to AAAGGG, the binding signal came out at 0.754 ± 0.0569 fold-change vs cycle 0 with SALL4 ZFC4 WT (HT-SELEX), 0.891 ± 0.0422 fold-change vs cycle 0 in experiment [1] and 0.879 ± 0.0118 fold-change vs cycle 0 in experiment [2].

Regarding CACGTC, the binding signal amounted to 0.427 ± 0.0304 fold-change vs cycle 0 with SALL4 ZFC4 WT (HT-SELEX), 0.52 ± 0.0494 fold-change vs cycle 0 in experiment [1] and 0.633 ± 0.0372 fold-change vs cycle 0 in experiment [2].

TACGAA: the results for the binding signal (with SALL4 ZFC4 WT (HT-SELEX); in experiment [1]; in experiment [2]) were 1.17 ± 0.0583 fold-change vs cycle 0, 1.27 ± 0.067 fold-change vs cycle 0 and 1.22 ± 0.0855 fold-change vs cycle 0, respectively.

Turning to AAGTCT, the binding signal with SALL4 ZFC4 WT (HT-SELEX) turned out to be 1.259 ± 0.00421 fold-change vs cycle 0; in experiment [1], 1.4 ± 0.0184 fold-change vs cycle 0; in experiment [2], 1.38 ± 0.0691 fold-change vs cycle 0.

Regarding CGTGCC, the results for the binding signal in experiment [1] and in experiment [2] were 0.121 ± 0.0106 fold-change vs cycle 0 and 0.246 ± 0.0768 fold-change vs cycle 0, respectively.

For ACGCCT, the figures for the binding signal in experiment [1] and in experiment [2] were 0.304 ± 0.0301 fold-change vs cycle 0 and 0.443 ± 0.0612 fold-change vs cycle 0, respectively.

For AGCGTC, the binding signal in experiment [1] is 0.301 ± 0.0204 fold-change vs cycle 0; in experiment [2] it was 0.444 ± 0.0717 fold-change vs cycle 0.

As to GACGAC, the results for the binding signal in experiment [1] and in experiment [2] were 0.342 ± 0.0283 fold-change vs cycle 0 and 0.474 ± 0.0702 fold-change vs cycle 0, respectively.

As to CCCGGC, the binding signal in experiment [1] amounted to 0.0588 ± 0.00399 fold-change vs cycle 0; in experiment [2], 0.151 ± 0.0654 fold-change vs cycle 0.

AGGCAC: the values for the binding signal in experiment [1] and in experiment [2] were 0.34 ± 0.0246 fold-change vs cycle 0 and 0.486 ± 0.0565 fold-change vs cycle 0, respectively.

For the sequence CGGTGC, the binding signal was determined as 0.129 ± 0.00419 fold-change vs cycle 0 in experiment [1] and 0.238 ± 0.0719 fold-change vs cycle 0 in experiment [2].

As for GAGGGC, the binding signal in experiment [1] was 0.201 ± 0.0133 fold-change vs cycle 0; in experiment [2], 0.323 ± 0.085 fold-change vs cycle 0.

As to GCCGAC, the binding signal in experiment [1] is 0.0865 ± 0.0114 fold-change vs cycle 0; in experiment [2], 0.204 ± 0.0612 fold-change vs cycle 0.

Consider CACGGC, for which the binding signal came out at 0.114 ± 0.0156 fold-change vs cycle 0 in experiment [1] and 0.228 ± 0.0664 fold-change vs cycle 0 in experiment [2].

Turning to CGCACG, the binding signal was determined as 0.0997 ± 0.0037 fold-change vs cycle 0 in experiment [1] and 0.21 ± 0.071 fold-change vs cycle 0 in experiment [2].

For ACCGCA, the binding signal in experiment [1] amounted to 0.267 ± 0.0189 fold-change vs cycle 0; in experiment [2], 0.39 ± 0.0525 fold-change vs cycle 0.

In the case of CCAATA, the binding signal with SALL4 ZFC4 WT (HT-SELEX) turned out to be 1.24 ± 0.0729 fold-change vs cycle 0; in experiment [2], 1.22 ± 0.0438 fold-change vs cycle 0.

Consider ATGCCC, for which the binding signal was determined as 0.331 ± 0.00967 fold-change vs cycle 0 in experiment [1] and 0.475 ± 0.0568 fold-change vs cycle 0 in experiment [2].

As to CATAGA, the results for the binding signal (with SALL4 ZFC4 WT (HT-SELEX); in experiment [2]) were 1.37 ± 0.0454 fold-change vs cycle 0 and 1.34 ± 0.0648 fold-change vs cycle 0, respectively.

Consider CGCAAC, for which the binding signal worked out at 0.251 ± 0.0146 fold-change vs cycle 0 in experiment [1] and 0.378 ± 0.0552 fold-change vs cycle 0 in experiment [2].

Turning to CGACGC, the figures for the binding signal in experiment [1] and in experiment [2] were 0.0904 ± 0.00963 fold-change vs cycle 0 and 0.193 ± 0.0701 fold-change vs cycle 0, respectively.

For AGGGCG, the binding signal in experiment [1] worked out at 0.146 ± 0.011 fold-change vs cycle 0; in experiment [2], 0.26 ± 0.0708 fold-change vs cycle 0.

As to ACCGAC, the results for the binding signal in experiment [1] and in experiment [2] were 0.345 ± 0.0112 fold-change vs cycle 0 and 0.497 ± 0.0584 fold-change vs cycle 0, respectively.

As for GGCAGA, the binding signal in experiment [1] turned out to be 0.306 ± 0.0166 fold-change vs cycle 0; in experiment [2], 0.438 ± 0.0703 fold-change vs cycle 0.

As for ACCGCC, the figures for the binding signal in experiment [1] and in experiment [2] were 0.117 ± 0.0115 fold-change vs cycle 0 and 0.235 ± 0.0718 fold-change vs cycle 0, respectively.

ATGGAG: the binding signal was 0.932 ± 0.0365 fold-change vs cycle 0 in the experiment with SALL4 ZFC4 WT (HT-SELEX) and 1.04 ± 0.0381 fold-change vs cycle 0 in experiment [2].

Regarding AGACGC, the binding signal turned out to be 0.274 ± 0.0116 fold-change vs cycle 0 in experiment [1] and 0.405 ± 0.0774 fold-change vs cycle 0 in experiment [2].

For the sequence GCCACA, the binding signal in experiment [1] is 0.251 ± 0.0128 fold-change vs cycle 0; in experiment [2] it was 0.391 ± 0.0588 fold-change vs cycle 0.

As to GGAATA, the binding signal in experiment [1] amounted to 1.41 ± 0.0506 fold-change vs cycle 0; in experiment [2], 1.35 ± 0.0751 fold-change vs cycle 0.

Regarding ATTGTG, the binding signal in the experiment with SALL4 ZFC4 WT (HT-SELEX) was 1.1 ± 0.0622 fold-change vs cycle 0; in experiment [2] it was 1.18 ± 0.0673 fold-change vs cycle 0.

For CAAGCC, the results for the binding signal in experiment [1] and in experiment [2] were 0.349 ± 0.0256 fold-change vs cycle 0 and 0.491 ± 0.0577 fold-change vs cycle 0, respectively.

Take CCCGCC: the binding signal in experiment [1] stood at 0.0634 ± 0.0031 fold-change vs cycle 0; in experiment [2] it was 0.164 ± 0.0698 fold-change vs cycle 0.

Turning to CGCCAA, the binding signal was 0.185 ± 0.0197 fold-change vs cycle 0 in experiment [1] and 0.316 ± 0.0834 fold-change vs cycle 0 in experiment [2].

GCCACC: the binding signal was 0.153 ± 0.0112 fold-change vs cycle 0 in experiment [1] and 0.282 ± 0.0759 fold-change vs cycle 0 in experiment [2].

Consider GCGGAC, for which the binding signal in experiment [1] is 0.125 ± 0.0161 fold-change vs cycle 0; in experiment [2] it was 0.239 ± 0.0553 fold-change vs cycle 0.

For CCGCGC, the values for the binding signal in experiment [1] and in experiment [2] were 0.0273 ± 0.00598 fold-change vs cycle 0 and 0.0941 ± 0.0469 fold-change vs cycle 0, respectively.
